Test results taken from paper PMC11006913.

target: HOXA4 (Homo sapiens, UniProt Q00056 201-287, R217L); assay: PBM; 200 nM protein, PBS; conditions: dsDNA, one strand shown
Sequence (Q00056 201-287 R217L): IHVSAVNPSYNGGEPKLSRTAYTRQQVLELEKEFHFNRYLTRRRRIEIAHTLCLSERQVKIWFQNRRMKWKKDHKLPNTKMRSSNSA

In order of rising binding signal:
1. CAGGGGGA  9.64 upbm affinity estimate (log intensity, higher = more binding, comparable within an allelic series)
2. CCAGCGGG  9.65 upbm affinity estimate (log intensity, higher = more binding, comparable within an allelic series)
3. AGTCCCCG  9.67 upbm affinity estimate (log intensity, higher = more binding, comparable within an allelic series)
4. GGACTCCC  9.72 upbm affinity estimate (log intensity, higher = more binding, comparable within an allelic series)
5. CCTGGGCG  9.75 upbm affinity estimate (log intensity, higher = more binding, comparable within an allelic series)
6. AGGAGTCC  9.79 upbm affinity estimate (log intensity, higher = more binding, comparable within an allelic series)
7. CCTCCGTC  9.8 upbm affinity estimate (log intensity, higher = more binding, comparable within an allelic series)
8. CCCATGGC  9.81 upbm affinity estimate (log intensity, higher = more binding, comparable within an allelic series)
9. CAGACCTC  9.83 upbm affinity estimate (log intensity, higher = more binding, comparable within an allelic series)
10. CCCCGACC  9.84 upbm affinity estimate (log intensity, higher = more binding, comparable within an allelic series)
11. AATCCCCC  9.86 upbm affinity estimate (log intensity, higher = more binding, comparable within an allelic series)
12. CCTTCCCG  9.86 upbm affinity estimate (log intensity, higher = more binding, comparable within an allelic series)
13. GAAGGGGA  9.89 upbm affinity estimate (log intensity, higher = more binding, comparable within an allelic series)
14. CCTCGTCC  9.95 upbm affinity estimate (log intensity, higher = more binding, comparable within an allelic series)

target: HOXA4 (Homo sapiens, UniProt Q00056 201-287); assay: PBM; 200 nM protein, PBS; conditions: dsDNA, one strand shown
Sequence (Q00056 201-287): as the sequence (Q00056 201-287 R217L) above, with L17R counted along it

In order of falling binding signal:
1. ACGTTAAT  12.9 upbm affinity estimate (log intensity, higher = more binding, comparable within an allelic series)
2. CATGATTA  12.6 upbm affinity estimate (log intensity, higher = more binding, comparable within an allelic series)
3. AAGCTAAT  12.3 upbm affinity estimate (log intensity, higher = more binding, comparable within an allelic series)
4. TAAAATTA  12.2 upbm affinity estimate (log intensity, higher = more binding, comparable within an allelic series)
5. GAGTAATA  11.7 upbm affinity estimate (log intensity, higher = more binding, comparable within an allelic series)
6. AGTAATTC  11.6 upbm affinity estimate (log intensity, higher = more binding, comparable within an allelic series)
7. AACGAATT  11.6 upbm affinity estimate (log intensity, higher = more binding, comparable within an allelic series)
8. CTCATCTA  11.5 upbm affinity estimate (log intensity, higher = more binding, comparable within an allelic series)
9. ATAAATCG  11.5 upbm affinity estimate (log intensity, higher = more binding, comparable within an allelic series)
10. GATTTATA  11.4 upbm affinity estimate (log intensity, higher = more binding, comparable within an allelic series)
11. GTCTATAA  11.4 upbm affinity estimate (log intensity, higher = more binding, comparable within an allelic series)
12. GTAAATAC  11.3 upbm affinity estimate (log intensity, higher = more binding, comparable within an allelic series)
13. CAATCACG  11.2 upbm affinity estimate (log intensity, higher = more binding, comparable within an allelic series)
14. ACGTTTAG  11 upbm affinity estimate (log intensity, higher = more binding, comparable within an allelic series)
15. CGTCAATA  10.9 upbm affinity estimate (log intensity, higher = more binding, comparable within an allelic series)
16. ACCTGCCG  9.98 upbm affinity estimate (log intensity, higher = more binding, comparable within an allelic series)
17. ACCCTAGG  9.97 upbm affinity estimate (log intensity, higher = more binding, comparable within an allelic series)
18. AGTCCCCG  9.89 upbm affinity estimate (log intensity, higher = more binding, comparable within an allelic series)
19. AGGGGGCA  9.88 upbm affinity estimate (log intensity, higher = more binding, comparable within an allelic series)
20. CCCCGACC  9.87 upbm affinity estimate (log intensity, higher = more binding, comparable within an allelic series)
21. AATCCCCC  9.87 upbm affinity estimate (log intensity, higher = more binding, comparable within an allelic series)
22. CAGGGGGA  9.87 upbm affinity estimate (log intensity, higher = more binding, comparable within an allelic series)
23. CCTCGTCC  9.86 upbm affinity estimate (log intensity, higher = more binding, comparable within an allelic series)
24. GGACTCCC  9.84 upbm affinity estimate (log intensity, higher = more binding, comparable within an allelic series)
25. CCTCCAGC  9.83 upbm affinity estimate (log intensity, higher = more binding, comparable within an allelic series)
26. GAAGGGGA  9.82 upbm affinity estimate (log intensity, higher = more binding, comparable within an allelic series)
27. CAGACCTC  9.81 upbm affinity estimate (log intensity, higher = more binding, comparable within an allelic series)
28. CCTTCCCG  9.79 upbm affinity estimate (log intensity, higher = more binding, comparable within an allelic series)
29. CACCCTGG  9.78 upbm affinity estimate (log intensity, higher = more binding, comparable within an allelic series)
30. AGCTCCCC  9.78 upbm affinity estimate (log intensity, higher = more binding, comparable within an allelic series)
31. CCCATGGC  9.77 upbm affinity estimate (log intensity, higher = more binding, comparable within an allelic series)
32. AGGAGTCC  9.77 upbm affinity estimate (log intensity, higher = more binding, comparable within an allelic series)
33. CACGGTGC  9.75 upbm affinity estimate (log intensity, higher = more binding, comparable within an allelic series)
34. CCTGGGCG  9.75 upbm affinity estimate (log intensity, higher = more binding, comparable within an allelic series)
35. AGGGCGAG  9.74 upbm affinity estimate (log intensity, higher = more binding, comparable within an allelic series)
36. CTCCCACC  9.74 upbm affinity estimate (log intensity, higher = more binding, comparable within an allelic series)
37. CCAGCGGG  9.72 upbm affinity estimate (log intensity, higher = more binding, comparable within an allelic series)
38. CCACGCCC  9.64 upbm affinity estimate (log intensity, higher = more binding, comparable within an allelic series)
39. CCTCCGTC  9.63 upbm affinity estimate (log intensity, higher = more binding, comparable within an allelic series)
40. AGTCCTTC  9.61 upbm affinity estimate (log intensity, higher = more binding, comparable within an allelic series)
